Active and inactive are the calls of the source.

The subject of assay [1] is Plasmodium falciparum Sir2 (PF13_0152, Sir2A). As to the kind of experiment: Plasmodium falciparum Sir2A binding compounds – biochemical, small-molecule microarray, 635 nm fluorescence, primary screen (AID 1098).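 Note: score merges spot fluorescence intensity with its signal-to-noise ratio.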 The conditions noted are these: fluorescence 635 nm, higher = more signal.
Assay [2] can be described thus: probe aDKK1 binding to arrayed compounds – biochemical, biotinylated probe, 635/667 nm fluorescence, primary screen (AID 1099).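 Note: score merges 667nm spot fluorescence with signal to noise across triplicate slides.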 The conditions noted are these: small-molecule microarray, higher = more signal.
Assay [3] in a line: probe aCHRDL2 binding to arrayed compounds – biochemical, biotinylated probe, 635/667 nm fluorescence, primary screen (AID 1100). The note with it: small-molecule microarray, higher = more signal.
A short description of assay [4]: change in splice reporter luminescence, either direction, cell-based, HEK293, spliceosome inhibition project, primary screen (AID 1101).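 Note: HEK293 cells carrying a splicing-competent luciferase reporter gene; test concentration not given here.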 The note with it: HEK293 splicing luciferase reporter, 24 h, higher = more signal, called active from +8 up or from −8 down. In general terms: In a reporter assay the amount or activity of a reporter protein is the signal.
The target in assay [5] is Fibroblast growth factor 10 (Homo sapiens) (UniProt O15520). Briefly: compounds binding fibroblast growth factor 10 – biochemical, small-molecule microarray, 635 nm fluorescence, primary screen (AID 1102). The conditions noted are these: FGF10 binding, fluorescence 635 nm, higher = more signal.
Chain of Fibroblast growth factor 10 (Homo sapiens) (O15520 whole entry, looked up): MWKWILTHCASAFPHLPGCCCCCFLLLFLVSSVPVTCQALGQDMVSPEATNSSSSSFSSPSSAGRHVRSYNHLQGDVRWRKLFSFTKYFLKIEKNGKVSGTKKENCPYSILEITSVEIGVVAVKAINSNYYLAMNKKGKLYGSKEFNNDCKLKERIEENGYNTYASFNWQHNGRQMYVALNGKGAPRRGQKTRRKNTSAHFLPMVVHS
The test system of assay [6] is glycogen synthase kinase-3 (GSK3A per assay name; protocol says GSK3B). Briefly: compounds binding glycogen synthase kinase-3 – biochemical, small-molecule microarray, 635 nm fluorescence, GSK3A, primary screen (AID 1103). Note: the record names both GSK3A and GSK3B. The note with it: fluorescence 635 nm, higher = more signal.
Assay [7] addresses Epidermal growth factor receptor (Homo sapiens) (UniProt P00533). Briefly: compounds binding epidermal growth factor receptor – biochemical, small-molecule microarray, 635 nm fluorescence, primary screen (AID 1104).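 Note: score merges 667 nm emission intensity with spot signal to noise over triplicate slides.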 The conditions noted are these: EGFR binding, higher = more signal.
The target of assay [8] is Follistatin-related protein 3 (Homo sapiens) (UniProt O95633). As to the kind of experiment: compounds binding follistatin-related protein 3 – biochemical, small-molecule microarray, 635 nm fluorescence, primary screen (AID 1105).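 Note: score merges emission near 667 nm and signal to noise per printed spot across three slides.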 The conditions noted are these: FSTL3 binding, higher = more signal.
Chain of Follistatin-related protein 3 (Homo sapiens) (O95633 whole entry, looked up): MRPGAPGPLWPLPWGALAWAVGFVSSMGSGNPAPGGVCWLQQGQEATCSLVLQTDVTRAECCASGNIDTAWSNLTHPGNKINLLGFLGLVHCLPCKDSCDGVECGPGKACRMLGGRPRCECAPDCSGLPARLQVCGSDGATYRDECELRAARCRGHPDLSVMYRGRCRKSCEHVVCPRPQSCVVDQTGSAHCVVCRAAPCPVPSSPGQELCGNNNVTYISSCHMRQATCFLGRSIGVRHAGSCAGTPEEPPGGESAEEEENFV
For assay [9], the target named is Dickkopf-related protein 1 (Homo sapiens) (UniProt O94907). As to the kind of experiment: small molecules binding DKK1 protein – biochemical, small-molecule microarray, 635 nm fluorescence scan, primary screen (AID 1106).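 Note: score merges emission near 667 nm with signal to noise over three replicate slides.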 The note with it: higher = more signal.
Chain of Dickkopf-related protein 1 (Homo sapiens) (O94907 whole entry, looked up): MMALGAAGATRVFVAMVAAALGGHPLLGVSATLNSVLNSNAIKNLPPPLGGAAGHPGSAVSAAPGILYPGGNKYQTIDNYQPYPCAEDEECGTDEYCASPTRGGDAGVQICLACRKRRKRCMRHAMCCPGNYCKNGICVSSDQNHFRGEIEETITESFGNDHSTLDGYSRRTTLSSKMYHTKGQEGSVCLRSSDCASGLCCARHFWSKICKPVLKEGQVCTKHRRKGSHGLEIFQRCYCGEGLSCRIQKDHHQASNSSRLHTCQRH
Assay [10] relates to Inhibin beta A chain (activin A). Briefly: small molecules binding activin A – biochemical, small-molecule microarray, 635 nm fluorescence scan, primary screen (AID 1107).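 Note: mouse activin A protein probed at 4.33 µg/mL on printed slides; score merges bound-protein fluorescence near 667 nm with spot signal-to-noise.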 The conditions noted are these: INHBA, higher = more signal.
Assay [11] relates to Human papillomavirus type 1a protein E7 (residues 44-93). As to the kind of experiment: small molecules binding HPV E7 44-93 – biochemical, small-molecule microarray, residues 44-93, 635 nm fluorescence, primary screen (AID 1108).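 Note: E7 fragment applied at 1 µg/mL in TBST for 1 h at 4 C; score combines spot fluorescence with its signal to noise ratio.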 The conditions noted are these: fluorescence 635 nm, higher = more signal.
Assay [12] can be described thus: hepatitis C replication reporter changes, two-sided – Huh7 cells, luciferase reporter, HCV replication inhibitor project, primary screen (AID 1109).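 Note: huh7 hepatoma cells harbouring a luciferase neomycin HCV replicon reporter; luciferase luminescence as measure of HCV replicon replication; test concentration not given here.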 The note with it: Huh7 HCV replicon luciferase reporter, 48 h; higher = more signal.
For assay [13], the target named is Left-right determination factor 2 (Homo sapiens) (UniProt O00292). Briefly: small molecules binding LEFTY2 protein – biochemical, small-molecule microarray, 635 nm fluorescence scan, primary screen (AID 1110). The conditions noted are these: higher = more signal.
Chain of Left-right determination factor 2 (Homo sapiens) (O00292 whole entry, looked up): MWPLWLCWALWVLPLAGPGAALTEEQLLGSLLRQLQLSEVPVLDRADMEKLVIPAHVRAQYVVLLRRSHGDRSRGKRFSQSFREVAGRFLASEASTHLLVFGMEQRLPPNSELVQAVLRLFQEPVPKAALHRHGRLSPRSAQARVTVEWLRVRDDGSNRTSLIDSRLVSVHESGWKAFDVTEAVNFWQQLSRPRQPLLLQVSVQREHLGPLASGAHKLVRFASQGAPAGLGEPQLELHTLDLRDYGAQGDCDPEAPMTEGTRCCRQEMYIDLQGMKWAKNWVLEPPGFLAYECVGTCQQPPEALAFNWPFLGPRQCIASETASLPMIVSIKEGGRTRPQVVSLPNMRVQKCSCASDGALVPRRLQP
Assay [14] has as its target Calmodulin-1 (Homo sapiens) (UniProt P0DP23). Briefly: small molecules binding calmodulin-1 with EGTA – biochemical, small-molecule microarray, Cy5-labelled CALM1, profiling panel (AID 1111).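 Note: labelled calmodulin applied in Tris saline Tween buffer holding calcium plus EGTA and DTT.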 The note with it: Cy5-CALM1 binding fluorescence, higher = more signal.
Assay [15] has the same target. Briefly: small molecules binding Ca-loaded calmodulin-1 – biochemical, small-molecule microarray, Cy5-labelled CALM1, plus calcium, artefact control for SMM control-protein annotation, profiling panel (AID 1112).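 Note: score merges spot fluorescence with signal to noise from triplicate slides.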 The note with it: Cy5-CALM1 binding fluorescence, higher = more signal.
Assay [16] is described as follows: probe aWnt5a binding to arrayed compounds – biochemical, biotinylated probe, 635/667 nm fluorescence, primary screen (AID 1113).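 Note: score merges 667 nm fluorescence intensity with signal-to-noise per printed feature.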 The note with it: small-molecule microarray, higher = more signal.
Assay [17] can be described thus: probe aShh binding to arrayed compounds – biochemical, biotinylated probe, 635/667 nm fluorescence, primary screen (AID 1114).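 Note: probe is biotin-labelled aShh protein from a stem cell growth factor screen; measures binding of labelled protein to compounds printed on the slide; score merges feature fluorescence at 667 nm with signal-to-noise.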 The conditions noted are these: small-molecule microarray, higher = more signal.
Assay [18] can be described thus: probe aNog binding to arrayed compounds – biochemical, biotinylated probe, 635/667 nm fluorescence, primary screen (AID 1115).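 Note: probe is biotinylated aNog protein used at 0.15 µg/mL for 1 h at 4 C; z-score combines 667 nm fluorescence of each spot with its signal to noise.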 The note with it: small-molecule microarray, higher = more signal.
Assay [19] has as its target Torsin-1A-interacting protein 1 (Homo sapiens) (UniProt Q5JTV8). Briefly: compound microarray binding of lysate hLAP1 – cell lysate, small-molecule microarray, COS7 lysate, 635/667 nm fluorescence, primary screen (AID 1116). The conditions noted are these: 635 nm fluorescence, higher = more signal.
Assay [20] concerns the target Alpha-bungarotoxin (Bungarus multicinctus) (UniProt P60615). As to the kind of experiment: compounds binding labelled alpha-BTX control protein – biochemical, small-molecule microarray, Alexa647 label, 635/667 nm fluorescence, artefact control for SMM control protein annotation, profiling panel (AID 1117). The conditions noted are these: alpha-BTX-A647 binding fluorescence, higher = more signal.

Chain of Epidermal growth factor receptor (Homo sapiens) (P00533 whole entry, looked up): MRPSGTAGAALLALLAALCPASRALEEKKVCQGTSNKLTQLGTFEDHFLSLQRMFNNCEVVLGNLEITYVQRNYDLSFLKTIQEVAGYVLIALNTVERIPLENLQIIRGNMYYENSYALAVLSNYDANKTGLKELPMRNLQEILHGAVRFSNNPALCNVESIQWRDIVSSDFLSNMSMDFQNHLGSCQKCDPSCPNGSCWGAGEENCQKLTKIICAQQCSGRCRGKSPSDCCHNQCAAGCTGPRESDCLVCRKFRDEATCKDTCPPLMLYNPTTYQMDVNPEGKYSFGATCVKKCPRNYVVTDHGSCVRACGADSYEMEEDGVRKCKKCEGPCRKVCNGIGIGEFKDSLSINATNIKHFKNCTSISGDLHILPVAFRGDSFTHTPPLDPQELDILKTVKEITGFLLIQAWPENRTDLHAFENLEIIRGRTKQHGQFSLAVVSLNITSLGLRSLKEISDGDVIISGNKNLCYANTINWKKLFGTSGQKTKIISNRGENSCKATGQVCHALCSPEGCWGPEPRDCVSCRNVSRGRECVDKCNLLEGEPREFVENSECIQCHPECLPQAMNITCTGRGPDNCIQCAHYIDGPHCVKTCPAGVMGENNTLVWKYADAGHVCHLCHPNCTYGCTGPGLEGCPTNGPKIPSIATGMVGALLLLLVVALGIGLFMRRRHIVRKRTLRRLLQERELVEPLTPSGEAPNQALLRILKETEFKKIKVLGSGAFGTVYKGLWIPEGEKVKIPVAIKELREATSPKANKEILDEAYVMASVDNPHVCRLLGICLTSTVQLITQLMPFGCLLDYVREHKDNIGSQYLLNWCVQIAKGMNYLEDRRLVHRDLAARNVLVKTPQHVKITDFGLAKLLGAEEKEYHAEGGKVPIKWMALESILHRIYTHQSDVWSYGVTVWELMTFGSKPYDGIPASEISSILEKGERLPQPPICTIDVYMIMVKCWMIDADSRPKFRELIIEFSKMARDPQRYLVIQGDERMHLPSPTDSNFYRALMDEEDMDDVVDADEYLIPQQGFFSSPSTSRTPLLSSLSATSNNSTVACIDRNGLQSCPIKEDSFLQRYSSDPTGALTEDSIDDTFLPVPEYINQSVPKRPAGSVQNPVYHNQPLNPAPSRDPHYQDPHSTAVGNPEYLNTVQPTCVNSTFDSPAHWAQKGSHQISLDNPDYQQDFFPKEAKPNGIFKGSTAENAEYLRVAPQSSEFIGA
Chain of Alpha-bungarotoxin (Bungarus multicinctus) (P60615 whole entry, looked up): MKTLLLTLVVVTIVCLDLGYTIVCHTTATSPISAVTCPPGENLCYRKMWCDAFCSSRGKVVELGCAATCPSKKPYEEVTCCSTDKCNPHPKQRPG
Chain of Torsin-1A-interacting protein 1 (Homo sapiens) (Q5JTV8 whole entry, looked up): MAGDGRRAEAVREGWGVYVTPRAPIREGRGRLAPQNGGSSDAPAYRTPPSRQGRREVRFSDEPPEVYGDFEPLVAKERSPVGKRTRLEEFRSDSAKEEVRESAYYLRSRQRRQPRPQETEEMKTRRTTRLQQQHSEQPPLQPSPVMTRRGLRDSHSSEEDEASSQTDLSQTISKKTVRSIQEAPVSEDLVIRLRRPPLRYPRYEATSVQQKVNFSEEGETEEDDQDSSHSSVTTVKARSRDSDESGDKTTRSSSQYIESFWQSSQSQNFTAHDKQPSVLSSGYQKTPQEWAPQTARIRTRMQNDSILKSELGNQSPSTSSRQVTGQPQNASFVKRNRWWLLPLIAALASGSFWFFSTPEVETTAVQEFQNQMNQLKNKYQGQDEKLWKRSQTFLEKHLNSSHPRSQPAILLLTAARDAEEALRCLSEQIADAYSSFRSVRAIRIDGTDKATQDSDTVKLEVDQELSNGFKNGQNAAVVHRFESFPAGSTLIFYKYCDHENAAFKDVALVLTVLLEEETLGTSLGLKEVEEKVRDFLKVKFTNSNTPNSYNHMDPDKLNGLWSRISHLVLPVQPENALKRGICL

For the molecule `COCCn1c(C(=O)N(C)C)cc2c1C[C@H]1CN(C(=O)c3ccccc3)[C@@](Cc3ccc(F)cc3)(C(=O)OC)[C@@H]21`, the composite z-score was 0.205 in assay [1]; 1.15 in assay [2]; 0.843 in assay [3]; 0.61 in assay [5]; 0.397 in [6]; -0.0331 in [7]. For the same molecule, the composite z-score in [8] is 0.126; in assay [9] it was -0.567; in [10], 0.692; in [11], 1.3; in assay [13], -0.0863; in [14], 0.487. Also, the composite z-score in assay [15] amounted to 0.666; in assay [16] it was 0.0559; in assay [17], 0.385; in [18] it was 0.873; in assay [19], 0.153; in [20] it was 0.305. Besides, the z-score is -1.12 (inactive) in assay [4] and -0.285 in assay [12].

With `C=C(C(=O)CC[C@@H](OC(=O)c1cccnc1)c1ccc(CO)o1)C(C)C`, the composite z-score in assay [1] is 0.392; in assay [2], -0.174; in [3], -0.36; in assay [5], 1.16; in assay [6], 0.803; in assay [7] it was 0.152. Besides, the composite z-score in assay [8] is 0.933; in [9] it was 0.479; in assay [10], 1.04; in [11], 1.03; in [13], 0.46; in assay [14], -0.478. Moreover, the composite z-score in [15] was -0.835; in [16], -0.139; in assay [17], -0.0701; in [18], 0.337; in assay [19], 1.35; in [20], 0.346. Also, the z-score in assay [4] was 1.38 (inactive); in assay [12], -1.24.

As for `CN1C(=O)C2C(C1=O)C1C=C(c3ccc(CO)cc3)C2C(C2CC2)N1Cc1sc2ccccc2c1Cl` (stereo not given), the composite z-score in assay [1] is 0.924; in assay [2], -0.197; in assay [3], 0.82; in assay [5], 1.25; in [6] it was 1.33; in assay [7], 0.291. Besides, the composite z-score in assay [8] worked out at 0.989; in [9], 0.473; in [10] it was 0.74; in [11], 0.946; in assay [13], 0.545; in assay [14] it was 2.06. In addition, the composite z-score is 0.398 in assay [15]; 0.0561 in assay [16]; 0.079 in assay [17]; -0.186 in assay [18]; 2.06 in [19]; 2.87 in assay [20]. The values for the z-score in [4] and in assay [12] were 0.254 (inactive) and -1.58, respectively.

On to `O=C1OCCC/C=C\[C@H]2OC34C=CCN(Cn5nnc6ccccc65)C(=O)[C@H]3N(CCCO)C(=O)[C@@H]4C12` (stereo not given in full), for which the composite z-score in assay [1] was 0.649; in [2], -0.282; in assay [3], 0.741; in [5], -1.34; in [6], -0.556; in assay [7], -1.43. For the same molecule, the composite z-score in assay [8] was -0.921; in [9], -1.16; in [10], -0.0648; in assay [11], 0.692; in assay [13] it was -2; in [14], -0.44. The composite z-score is 0.458 in assay [15]; -0.191 in assay [16]; 0.0952 in [17]; 0.574 in assay [18]; 2.11 in assay [19]; -1.75 in [20]. Further, the z-score in [4] was 0.288 (inactive); in [12], -1.01.

With `O=C(N1CCCCC1)[C@]1(CCS(=O)(=O)c2ccccc2)N=C(c2ccc(OCCCO)cc2)O[C@@H]1c1ccccc1`, the composite z-score is 1.26 in assay [1]; 1.02 in assay [2]; 1.08 in assay [3]; 0.997 in assay [5]; 1.31 in [6]; -0.0354 in [7]. Also, the composite z-score was 0.536 in assay [8]; -0.142 in assay [9]; 1.29 in assay [10]; 0.876 in assay [11]; 0.101 in assay [13]; 1.91 in assay [14]. In addition, the composite z-score in assay [15] was 1.02; in assay [16], 0.055; in assay [17], 1.49; in assay [18], 0.56; in [19], 0.917; in assay [20] it was 2.56. For the same molecule, the z-score in assay [4] was 0.25 (inactive); in [12] it was -3.16.

As to `CC(c1ccccc1)C(O)C1C=CC2C(=O)N(Cc3ccccc3)C(=O)C2N1n1cnnc1` (stereo not given), the composite z-score in assay [1] worked out at 0.424; in [2], 0.492; in assay [3], 0.675; in assay [5], 0.691; in assay [6], 0.29; in assay [7] it was 0.153. The composite z-score was 0.369 in [8]; -0.174 in assay [9]; 0.813 in assay [10]; 1.12 in [11]; 0.202 in [13]; -0.133 in [14]. Further, the composite z-score in assay [15] came to 0.13; in assay [16] it was 0.0657; in assay [17], 0.297; in assay [18], 0.49; in assay [19], 0.0111; in assay [20] it was 0.512. For the same molecule, the figures for the z-score in assay [4] and in [12] were -0.605 (inactive) and -0.562, respectively.
